Screening results from PubChem BioAssay.
VDR inh – vitamin D3 receptor (human) inhibition; 400,000 tested, 0.93% active; Potency, µM, without a hit: max response, negative = inhibition, usual class: inhibitors; VDR-SRC2-3 peptide fluorescence polarization, 2 h
Target sequence (P11473 whole entry, looked up): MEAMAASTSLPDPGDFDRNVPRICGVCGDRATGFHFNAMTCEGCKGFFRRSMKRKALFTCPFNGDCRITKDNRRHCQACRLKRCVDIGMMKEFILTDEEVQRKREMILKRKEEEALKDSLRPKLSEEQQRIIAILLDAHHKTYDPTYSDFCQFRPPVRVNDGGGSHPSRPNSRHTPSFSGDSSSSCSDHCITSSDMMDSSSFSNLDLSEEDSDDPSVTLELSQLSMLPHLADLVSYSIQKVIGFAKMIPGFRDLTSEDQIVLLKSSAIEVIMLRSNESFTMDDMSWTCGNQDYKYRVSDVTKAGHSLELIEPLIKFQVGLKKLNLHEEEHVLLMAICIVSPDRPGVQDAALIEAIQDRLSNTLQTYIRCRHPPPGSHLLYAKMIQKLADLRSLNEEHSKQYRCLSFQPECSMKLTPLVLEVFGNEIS
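Measured by FP: displacement of SRC2-3 coactivator peptide from VDR by library compounds, following a two-hour ambient incubation.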
PLK1 PBD block – PLK1 (human) polo-box domain binding inhibition; Plk1 PBD binding of FITC phosphopeptide, fluorescence polarization; Potency, µM, for the others: max response, negative = inhibition, usual class: inhibitors; 360,000 tested, 2.8% active; AID 720504; note: series mostly up to about 57 µM; nearly all actives have a fitted effect of over 65% in size
12-LOX inh – ALOX12 (human) lipoxygenase inhibition; 580,000 tested, 1.1% active; AID 1671190; P18054; Potency, µM (titrated, usually from 108 µM), for inactives: top-dose activity change, negative = inhibition, actives largely listed as inhibitors; purified 12hLO, xylenol orange hydroperoxide absorbance
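Purified human 12hLO at 150 nM in 25 mM Hepes, 0.01% Triton X-100, pH 7.0, preincubated 15 min at room temperature with compound. Reaction started with 40 uM arachidonic acid, 30 min at room temperature. Hydroperoxide measured by Fe-xylenol orange, 573/405 nm absorbance ratio.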
Sfp inh – Sfp phosphopantetheinyl transferase inhibition; Q9F4F7; Biochemical Sfp PPTase activity, qHTS; Potency, µM, inactives show largest response in the series, negative = inhibition, actives largely listed as inhibitors; 310,000 tested, 3.5% active;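 note: the enzyme is Sfp with the accession as filed and its product quenches rhodamine fluorescence; 0% = enzyme reaction without inhibitor and -100% = no enzyme wells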
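Reaction rates are the 30-min fluorescence difference (ex 525, em 598 nm) in wells containing 15 nM Sfp, 5 uM rhodamine-CoA and 12.5 uM BHQ-2-YbbR at pH 7.6 with 10 mM MgCl2.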
An asterisk follows results filed as active; i = inactive; ? = inconclusive; . = not tested or not shown; ! = a repeat was not active. A selection: hits, their analogues and other compounds. The true share with any hit is near 4.2%. Calls come from the whole dose curve; as a rule, active = well fitted curve in the direction sought with a large enough effect; inconclusive = small, poorly fitted or top-dose-only effect, or another doubt; inactive = no such curve, though single readings can be large; an effect the other way counts as inactive or inconclusive. Unless noted, % is set by controls: 0 for no effect and ±100 for the full control effect; potency is the fitted concentration of half-maximal effect.

SMILES	VDR inh	PLK1 PBD block	12-LOX inh	Sfp inh
O=c1c(-c2ccc(Cl)cc2)nc2cnc(N3CCNCC3)nc2n1Cc1cccs1	70.6%	.	?	28.2µM*
CN1CCN(CCC(=O)N/N=C/c2cc3c(cc2[N+](=O)[O-])OCO3)CC1	16.7%	2.6%	?	-5.9%
CCOC(=O)N1CCN(/[N+]([O-])=N/Oc2ccc([N+](=O)[O-])cc2[N+](=O)[O-])CC1	44.7µM*	.	.	-28.2%
C[C@@H]1[C@H](c2ccccc2)Oc2ccc(Cl)cc2S(=O)(=O)N1CC1CCCN1C(=O)OC(C)(C)C (stereo not given in full)	?	23.8µM*	5.4%	.
FC(F)(F)c1ccc(-c2nc3ccccc3s2)cc1	.	-4.2%	-2.8%	.
COc1ccc(C2=NOC(C(=O)NCc3ccccn3)C2)cc1 (stereo not given)	-5.2%	26.7µM*	-0.8%	14.1%
COc1cc(/C=N/NC(=O)CCn2c3ccccc3c3ccccc32)ccc1O	-13.3%	-4.9%	4.5%	6.4%
C/C1=C2/[N-]C(C(CC(N)=O)[C@@]2(C)CCC(=O)NCC(C)OP(=O)([O-])O[C@H]2[C@@H](O)[C@@H](n3cnc4cc(C)c(C)cc43)O[C@@H]2CO)[C@]2(C)N=C(/C(C)=C3N=C(/C=C4N=C1C(CCC(N)=O)C\4(C)C)[C@@H](CCC(N)=O)[C@]\3(C)CC(N)=O)[C@@H](CCC(N)=O)[C@]2(C)CC(N)=O.CC(=O)O.[Co] (stereo not given in full)	10µM*	.	.	-21.4%
O=C(CSc1ccc2nnc(-c3ccc(Cl)cc3)n2n1)N1CCc2ccccc21	6.8%	?	?	5.5%
COc1ccc(NC(=O)COC(=O)c2ccco2)c([N+](=O)[O-])c1	-5.4%	26.7µM*	-2.6%	-13.0%
CCCNC(=O)CN1CCN(c2ccc(NC(=O)c3ccc(OC)cc3)cc2C(=O)O)CC1	7.2%	.	?	.
Cc1cc2c(c(=O)n1Cc1cccnc1)C(c1ccccc1)C(C#N)=C(N)O2 (stereo not given)	17.6%	-5.3%	-9.9%	-24.7%
C(=C\c1ccco1)/c1nc2ccccc2[nH]1	-12.2%	-8.2%	?	39.8µM*
C#CCOCCOCCOCCNc1nc(N2CCN(C(=O)[C@H](CCC(=O)O)n3cc(C(N)CO)nn3)CC2)nc(N2CCN(C(=O)[C@H](CCC(=O)O)n3cc(C(N)CC(C)C)nn3)CC2)n1 (stereo not given in full)	.	.	.	89.1µM*
C#CCOc1ccc(/C=C2/C(=O)NN(c3ccc(F)cc3)C2=O)cc1OC	-18.5%	11.9µM*	?	-20.2%
COc1ccc(OC)cc1	0.1%	-3.8%	-2.8%	.
CCS(=O)(=O)N1CCN(C(C)CCc2ccccc2)CC1 (stereo not given)	-16.9%	-10.7%	?	-14.9%
Cc1cc(C)c2c(N)c(C(=O)N3CCc4ccccc4C3)sc2n1	7.5%	-6.7%	0.5%	56.2µM*
Cn1c(N)c(C(=O)COC(=O)c2cccc(S(=O)(=O)NCc3ccccc3)c2)c(=O)n(C)c1=O	4.2%	0.9%	-4.9%	.
COCCCn1c(=N)c(C(=O)NCc2ccco2)cc2c(=O)n3cccc(C)c3nc21	-18.5%	.	?	.
CN1C(=O)C(N=Nc2ccc([N+](=O)[O-])cc2)SC1=S (stereo not given)	-0.7%	13.4µM*	?	.
O=C(NC(=S)N1CCCc2ccccc21)c1ccc([N+](=O)[O-])cc1	-11.5%	?	8.4%	15.8µM*
CCCCCOCC1CC(C/C(C)=N/NC(N)=S)C(=O)O1 (stereo not given)	-27.2%	26.7µM*	-9.6%	44.7µM*
O=C1c2ccccc2C(=O)c2c(O)c(O)cc(O)c21	50.1µM*!	26.7µM*	31.6µM*!	-20.1%
O=c1c2c(-c3ccccc3)csc2nc2c3ccccc3c(NCCN3CCOCC3)nn12	17.0%	-6.3%	?	35.5µM*
SMILES	VDR inh	PLK1 PBD block	12-LOX inh	Sfp inh
Cc1ccc(OCc2nnc(SCC(=O)c3ccccc3)n2-c2ccccc2)cc1	-4.1%	-4.6%	-13.6%	-7.7%
COc1ccc(N2CC(C(=O)N3CCC4(CC3)CC(=O)c3ccccc3O4)CC2=O)cc1 (stereo not given)	-4.3%	-1.7%	-8.2%	.
O=C(CSc1nc2ccccc2c(=O)[nH]1)c1cccs1	-5.8%	-7.5%	6.31µM*	-17.5%
CC(C)[C@H]1COCCS(=O)(=O)N1Cc1ccccc1-c1ccccc1	?	23.8µM*	-3.6%	.
COc1cc(-c2nnc(NC(=O)c3ccco3)o2)cc(OC)c1OC	8.1%	-3.2%	-15.8%	.
COc1ccc(CNc2ccc(Br)cc2)cc1	3.0%	4.8%	-2.6%	56.2µM*
Cc1cccnc1NC(=O)Nc1cccc2ccccc12	-11.5%	-4.9%	160.0%	4.3%
COc1ccc(-n2c(COc3cccc(C)c3)nnc2SCC(=O)NCc2ccco2)cc1	3.5%	-6.7%	-11.1%	-2.7%
CC(C)c1nnc2n1N=C(c1ccc(Cl)cc1)CS2	-12.1%	-8.6%	10.9%	-4.0%
COc1cccc(OC)c1C(=O)Nc1ccc2oc(-c3ccc(F)cc3)nc2c1	.	.	5.9%	.
COc1ccc(C(=O)NNC(=O)C(Cc2ccc(O)cc2)NC(=O)c2ccccc2NC(=O)c2ccc(OC)cc2)cc1 (stereo not given)	-6.4%	-3.9%	-12.6%	22.4µM*
O=C(N/N=C/c1ccc(-c2cccc(C(F)(F)F)c2)o1)c1cccc(F)c1	27.4%	-1.3%	6.5%	-2.4%
COc1ccc(CC(=O)NNC(=O)c2cnccn2)cc1	1.2%	-5.1%	6.3%	56.2µM*
NC(=O)COC(=O)c1ccc(C(=O)C(=O)c2ccccc2)cc1	-4.1%	-4.1%	-14.5%	-15.3%
Cn1nc(C(=O)N2C[C@@H](CO)[C@H](c3ccncc3)C2)c2ccccc21	.	.	24.6%	.
Cc1cnc(CNc2ncncc2-c2ccc(N(C)C)cc2)cn1	?	.	-22.2%	79.4µM*
Cc1ccc(C(=O)OCC(=O)Nc2sc3c(c2C#N)CCCC3)cc1NC(=O)c1ccco1	23.8%	?	35.5µM*	?
CCc1ccc(Nc2n[n+](-c3ccccc3)c(-c3cc(OC)c(OC)cc3Br)s2)cc1	-6.3%	-14.6%	39.8µM*	-7.7%
CC(C)OCc1cccc(CNC(=O)C2CCCC2)c1	.	.	3.7%	.
O=C(Nc1c2c(nn1-c1ccccc1)CS(=O)(=O)C2)C1CC1	.	-13.0%	?	.
Cc1nn(-c2ccc(F)cc2)c(Oc2ccccc2)c1CCC(=O)NCC1CCCO1 (stereo not given)	.	.	24.6%	.
Cc1ccc(S(=O)(=O)N2CCCC(CCC(=O)O)C2)cc1 (stereo not given)	.	.	-8.1%	.
O=C(COC(=O)CCc1nc2ccccc2c(=O)[nH]1)Nc1ccc(Cl)cn1	?	15µM*	?	14.8%
Cc1ccccc1-c1nc(CS(=O)CC(=O)NCCc2ccc(Cl)cc2)c(C)o1 (stereo not given)	-14.4%	18.9µM*	?	-7.5%
CC/C=C(/C)C(=O)NC1CCN(C(=O)C(C)(C)C)CC1	.	.	-24.2%	.
SMILES	VDR inh	PLK1 PBD block	12-LOX inh	Sfp inh
CCCCCn1nc(-c2ccccc2)c2nc3ccccc3nc21	-17.4%	21.2µM*	-7.9%	10.6%
COc1ccccc1C(=O)NN=C1CCN(Cc2ccccc2)CC1	-11.2%	-1.3%	14.9%	-1.0%
CSc1cccc(NC(=S)N(CCCN2CCCC2)Cc2cccn2Cc2ccc(Cl)cc2)c1	4.7%	-15.6%	?	79.4µM*
COc1cc(OC)c(NC(=O)c2cnc(NCc3ccc4c(c3)OCO4)nc2C)cc1Cl	.	.	67.8%	.
C#CCOCCOCCOCCNc1nc(N2CCN(C(=O)[C@H](Cc3cc4ccccc4[nH]3)n3cc([C@@H](N)CC(C)C)nn3)CC2)nc(N2CCN(C(=O)[C@H](Cc3cc4ccccc4[nH]3)n3cc([C@@H](N)CC(C)C)nn3)CC2)n1	18.9%	0.5%	.	15.8µM*
O=c1c(-c2cc(F)cc(F)c2)nc2cnc(N3CCOCC3)nc2n1Cc1cccs1	-1.9%	.	0.0%	19.2%
CCC(=O)Nc1cccc(C(=O)/C=C/c2ccccc2)c1	50.1µM*	-21.5%	439.0%	?
Fc1ccc(NC(=S)Nc2cccnc2)cc1Cl	-17.8%	-23.6%	0.0%	28.2µM*
CCOCCCNC(=S)NCCNc1nc2c(C)cccc2cc1C#N	3.4%	-12.1%	.	50.1µM*
Cc1nn(CC(=O)NCCc2ccc(Cl)cc2)c(=O)c2cccn12	?	26.7µM*	-3.4%	18.5%
CCOC(=O)C(NC(C)=O)(Nc1ccc(S(=O)(=O)Nc2cc(C)on2)cc1)C(F)(F)F (stereo not given)	20.3%	-9.1%	0.0%	15.6%
O=c1c(-c2cc(F)cc(F)c2)nc2cnc(N3CCNCC3)nc2n1Cc1cccs1	44.4%	.	?	35.5µM*
C=CCNC(=O)c1cc(=O)[nH]c2ccc(S(=O)(=O)N(CC)CC)cc12	.	.	-29.1%	.
